For 38 targets, log2 fold change results are on record in the supplement of paper PMC10849652.

Targets with a hit are over-represented here; the source holds about 7,900 in all. About 0.6% of all pairs of compound and target were hits. A number with no mark means an inactive call.

UniProt Q14974, sequence (Q14974 whole entry, looked up): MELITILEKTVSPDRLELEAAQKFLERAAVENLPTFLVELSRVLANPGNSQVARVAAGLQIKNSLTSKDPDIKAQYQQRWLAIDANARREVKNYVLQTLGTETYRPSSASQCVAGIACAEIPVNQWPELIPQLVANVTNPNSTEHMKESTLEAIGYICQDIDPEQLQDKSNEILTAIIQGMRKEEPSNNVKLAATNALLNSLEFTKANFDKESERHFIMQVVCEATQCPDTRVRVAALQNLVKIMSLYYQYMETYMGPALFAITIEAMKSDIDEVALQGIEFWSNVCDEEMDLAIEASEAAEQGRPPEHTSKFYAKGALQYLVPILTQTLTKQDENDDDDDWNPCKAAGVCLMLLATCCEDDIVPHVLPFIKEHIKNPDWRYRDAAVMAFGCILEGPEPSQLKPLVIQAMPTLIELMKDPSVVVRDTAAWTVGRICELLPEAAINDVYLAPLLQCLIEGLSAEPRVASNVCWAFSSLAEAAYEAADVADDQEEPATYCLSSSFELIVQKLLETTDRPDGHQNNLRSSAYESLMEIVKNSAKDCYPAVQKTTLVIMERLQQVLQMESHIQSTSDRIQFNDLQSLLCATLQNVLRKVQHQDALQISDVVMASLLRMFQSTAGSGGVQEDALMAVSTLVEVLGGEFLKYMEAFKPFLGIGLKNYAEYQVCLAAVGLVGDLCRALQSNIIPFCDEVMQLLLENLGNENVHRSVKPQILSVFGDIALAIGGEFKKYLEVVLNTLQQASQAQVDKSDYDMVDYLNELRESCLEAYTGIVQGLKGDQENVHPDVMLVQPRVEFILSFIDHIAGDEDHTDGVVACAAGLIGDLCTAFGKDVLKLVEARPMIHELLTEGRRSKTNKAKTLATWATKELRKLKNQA
UniProt Q13257, sequence (Q13257 whole entry, looked up): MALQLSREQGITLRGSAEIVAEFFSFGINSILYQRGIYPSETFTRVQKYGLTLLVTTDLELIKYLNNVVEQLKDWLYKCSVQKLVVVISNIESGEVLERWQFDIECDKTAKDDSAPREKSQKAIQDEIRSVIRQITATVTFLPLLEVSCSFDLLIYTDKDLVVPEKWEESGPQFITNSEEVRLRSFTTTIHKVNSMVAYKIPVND
UniProt Q8TBB5, sequence (Q8TBB5 whole entry, looked up): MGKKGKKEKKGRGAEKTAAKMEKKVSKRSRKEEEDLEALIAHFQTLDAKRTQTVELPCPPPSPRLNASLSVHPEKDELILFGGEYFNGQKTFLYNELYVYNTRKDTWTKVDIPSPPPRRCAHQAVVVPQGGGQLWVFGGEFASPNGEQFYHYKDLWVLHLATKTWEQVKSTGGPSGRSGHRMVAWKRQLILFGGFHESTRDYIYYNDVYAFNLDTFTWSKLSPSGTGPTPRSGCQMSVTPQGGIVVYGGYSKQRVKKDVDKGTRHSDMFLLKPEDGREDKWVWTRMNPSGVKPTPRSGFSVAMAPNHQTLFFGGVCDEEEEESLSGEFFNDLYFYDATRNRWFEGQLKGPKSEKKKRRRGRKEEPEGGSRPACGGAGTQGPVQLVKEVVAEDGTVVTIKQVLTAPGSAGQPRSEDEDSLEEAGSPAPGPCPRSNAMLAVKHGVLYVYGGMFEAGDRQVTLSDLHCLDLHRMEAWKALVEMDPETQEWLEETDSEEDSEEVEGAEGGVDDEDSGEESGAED
UniProt O95568, sequence (O95568 whole entry, looked up): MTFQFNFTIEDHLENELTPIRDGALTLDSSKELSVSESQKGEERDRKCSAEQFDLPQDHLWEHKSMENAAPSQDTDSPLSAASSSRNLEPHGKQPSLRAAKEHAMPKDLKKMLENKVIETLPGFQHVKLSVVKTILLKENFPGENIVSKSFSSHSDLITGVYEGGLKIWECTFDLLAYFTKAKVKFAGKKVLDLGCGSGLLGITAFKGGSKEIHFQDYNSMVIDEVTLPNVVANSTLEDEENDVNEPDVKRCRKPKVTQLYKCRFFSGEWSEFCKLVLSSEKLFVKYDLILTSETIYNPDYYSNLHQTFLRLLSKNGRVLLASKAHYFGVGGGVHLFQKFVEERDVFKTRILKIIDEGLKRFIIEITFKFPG
UniProt Q96GX5, sequence (Q96GX5 whole entry, looked up): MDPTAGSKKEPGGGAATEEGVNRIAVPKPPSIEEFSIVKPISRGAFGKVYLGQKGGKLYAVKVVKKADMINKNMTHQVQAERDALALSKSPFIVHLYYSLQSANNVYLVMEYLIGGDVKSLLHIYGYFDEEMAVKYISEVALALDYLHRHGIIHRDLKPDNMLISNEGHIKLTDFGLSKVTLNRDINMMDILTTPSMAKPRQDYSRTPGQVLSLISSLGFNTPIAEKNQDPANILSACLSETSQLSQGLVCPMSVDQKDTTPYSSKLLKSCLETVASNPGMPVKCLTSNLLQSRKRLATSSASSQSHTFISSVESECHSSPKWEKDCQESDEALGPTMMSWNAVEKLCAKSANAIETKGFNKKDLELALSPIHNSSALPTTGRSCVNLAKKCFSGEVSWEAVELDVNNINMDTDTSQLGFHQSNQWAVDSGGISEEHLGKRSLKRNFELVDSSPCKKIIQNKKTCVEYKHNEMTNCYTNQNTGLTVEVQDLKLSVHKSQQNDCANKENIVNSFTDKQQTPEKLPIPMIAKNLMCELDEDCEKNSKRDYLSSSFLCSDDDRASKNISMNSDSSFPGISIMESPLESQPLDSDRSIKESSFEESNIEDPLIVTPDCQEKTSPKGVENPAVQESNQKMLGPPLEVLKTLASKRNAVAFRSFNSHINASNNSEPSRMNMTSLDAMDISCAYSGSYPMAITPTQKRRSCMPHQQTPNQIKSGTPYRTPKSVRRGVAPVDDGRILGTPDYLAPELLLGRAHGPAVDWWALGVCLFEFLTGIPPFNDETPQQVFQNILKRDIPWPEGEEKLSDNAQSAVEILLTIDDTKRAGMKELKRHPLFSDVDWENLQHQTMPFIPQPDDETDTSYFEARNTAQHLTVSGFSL
UniProt O00214, sequence (O00214 whole entry, looked up): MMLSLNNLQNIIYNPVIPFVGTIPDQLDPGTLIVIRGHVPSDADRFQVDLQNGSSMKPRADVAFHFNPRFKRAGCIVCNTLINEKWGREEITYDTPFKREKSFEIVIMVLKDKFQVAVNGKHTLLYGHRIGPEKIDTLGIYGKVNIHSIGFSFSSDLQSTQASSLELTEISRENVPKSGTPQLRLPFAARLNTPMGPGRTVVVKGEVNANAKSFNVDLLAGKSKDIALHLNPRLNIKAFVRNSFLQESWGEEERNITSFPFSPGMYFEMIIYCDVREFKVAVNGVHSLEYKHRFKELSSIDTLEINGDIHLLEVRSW
UniProt P27448, sequence (P27448 whole entry, looked up): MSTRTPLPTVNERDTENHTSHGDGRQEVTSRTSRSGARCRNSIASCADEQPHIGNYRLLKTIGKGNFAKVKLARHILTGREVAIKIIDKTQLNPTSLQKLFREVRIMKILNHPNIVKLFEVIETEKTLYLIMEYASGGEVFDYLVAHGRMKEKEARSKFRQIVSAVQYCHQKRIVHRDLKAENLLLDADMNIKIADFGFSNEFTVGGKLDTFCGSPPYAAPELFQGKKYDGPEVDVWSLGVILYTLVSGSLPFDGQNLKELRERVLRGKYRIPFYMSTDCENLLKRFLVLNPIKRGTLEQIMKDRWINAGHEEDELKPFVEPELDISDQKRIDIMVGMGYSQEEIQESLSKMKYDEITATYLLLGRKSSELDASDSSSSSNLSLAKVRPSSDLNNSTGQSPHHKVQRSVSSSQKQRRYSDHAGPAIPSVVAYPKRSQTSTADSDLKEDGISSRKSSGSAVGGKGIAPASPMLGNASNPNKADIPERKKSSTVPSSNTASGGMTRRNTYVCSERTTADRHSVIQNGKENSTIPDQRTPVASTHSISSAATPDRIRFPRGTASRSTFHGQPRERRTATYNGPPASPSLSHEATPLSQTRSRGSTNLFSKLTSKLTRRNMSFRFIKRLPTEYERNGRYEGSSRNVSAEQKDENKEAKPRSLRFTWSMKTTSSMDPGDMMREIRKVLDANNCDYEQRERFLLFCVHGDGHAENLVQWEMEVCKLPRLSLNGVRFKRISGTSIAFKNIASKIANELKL
UniProt P22692, sequence (P22692 whole entry, looked up): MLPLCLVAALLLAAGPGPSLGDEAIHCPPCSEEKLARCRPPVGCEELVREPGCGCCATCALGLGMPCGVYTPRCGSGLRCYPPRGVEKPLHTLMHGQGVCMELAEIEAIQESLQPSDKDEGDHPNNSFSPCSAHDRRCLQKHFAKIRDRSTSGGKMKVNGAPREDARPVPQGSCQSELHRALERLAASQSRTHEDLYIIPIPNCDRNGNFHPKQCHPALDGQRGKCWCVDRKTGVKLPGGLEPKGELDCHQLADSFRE
UniProt Q92615, sequence (Q92615 whole entry, looked up): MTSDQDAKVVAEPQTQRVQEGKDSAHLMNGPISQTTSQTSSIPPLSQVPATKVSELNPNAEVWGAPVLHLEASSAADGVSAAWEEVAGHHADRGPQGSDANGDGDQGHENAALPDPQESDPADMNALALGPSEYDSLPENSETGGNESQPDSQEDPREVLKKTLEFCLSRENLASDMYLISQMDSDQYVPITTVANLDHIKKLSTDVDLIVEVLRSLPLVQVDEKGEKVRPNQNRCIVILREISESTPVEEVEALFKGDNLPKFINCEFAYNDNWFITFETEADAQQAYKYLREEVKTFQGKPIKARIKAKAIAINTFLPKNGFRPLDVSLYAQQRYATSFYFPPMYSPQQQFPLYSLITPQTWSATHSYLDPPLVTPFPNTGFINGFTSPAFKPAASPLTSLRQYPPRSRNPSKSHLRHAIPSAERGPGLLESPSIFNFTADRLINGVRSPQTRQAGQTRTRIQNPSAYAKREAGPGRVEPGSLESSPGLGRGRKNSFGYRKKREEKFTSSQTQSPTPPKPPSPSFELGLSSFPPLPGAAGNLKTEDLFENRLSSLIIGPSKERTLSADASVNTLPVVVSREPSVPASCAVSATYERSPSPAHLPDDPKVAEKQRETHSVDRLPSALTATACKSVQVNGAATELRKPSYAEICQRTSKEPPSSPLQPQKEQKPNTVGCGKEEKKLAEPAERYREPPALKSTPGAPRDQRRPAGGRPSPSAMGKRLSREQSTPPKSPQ

Compound in this test: c1ccc([C@@H]2C[C@H]2NC2CCNCC2)cc1
In words: log2 fold change, soluble protein after heating vs DMSO (PISA); higher = thermal stabilisation; K562 cells, 10 uM, 30 min; active = over 0.2 and 3.5 SD of the protein, either way, in both replicates (recomputed). An outline of the steps: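 Quantification of soluble protein used TMTpro 16plex LC-MS/MS, with channel sums equalised. Samples were the supernatant after 21,000xg for 90 min of pooled aliquots from K562 cells (2×10^6 cells/mL) treated with 10 μM compound for 30 min, heated for 3 min over 48°C-58°C, and extracted in PBS with 0.5% NP-40 at 4°C. Values, from duplicates, describe thermal stability against control samples on a log2 fold-change scale.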
Take LEO1 (UniProt Q8WVC0): the log2 fold change was -0.011.

In the case of LRFN1 (UniProt Q9P244), the log2 fold change is -0.411.

In the case of LNPK (UniProt Q9C0E8), the log2 fold change was 0.016.

As to MASTL (UniProt Q96GX5), the log2 fold change is -0.02.

Turning to LGALS8 isoform 2 (UniProt O00214), the log2 fold change was -0.12.

As for MBLAC1 (UniProt A4D2B0), the log2 fold change was -0.029.

Consider MIEF1 (UniProt L0R8F8), for which the log2 fold change is 0.007.

With METTL18 (UniProt O95568), the log2 fold change was 0.028.

Consider LMNA (UniProt P02545), for which the log2 fold change was 0.052.

KPNB1 (UniProt Q14974): the log2 fold change is -0.021.

As for KDM5D isoform 3 (UniProt Q9BY66), the log2 fold change is 0.037.

Regarding MED1 (UniProt Q15648), the log2 fold change was 0.058.

With MAD2L1 (UniProt Q13257), the log2 fold change was -0.019.

In the case of ITM2B (UniProt Q9Y287), the log2 fold change is -0.112.

With MAP2K2 (UniProt P36507), the log2 fold change is -0.067.

Turning to MED8 isoform 2 (UniProt Q96G25), the log2 fold change was 0.039.

Take KLHDC4 (UniProt Q8TBB5): the log2 fold change is -0.047.

Regarding LEMD3 (UniProt Q9Y2U8), the log2 fold change was -0.01.

MARK2 (UniProt E9PC69): the log2 fold change was -0.052.

In the case of METAP1D (UniProt Q6UB28), the log2 fold change was 0.127.

Consider MAP4K5 (UniProt Q9Y4K4), for which the log2 fold change is 0.062.

For the target KLHL18 (UniProt O94889), the log2 fold change is -0.021.

Take MARK3 (UniProt P27448): the log2 fold change is 0.004.

For the target MAP2K3 isoform 3 (UniProt P46734), the log2 fold change was 0.016.

For the target MED7 (UniProt O43513), the log2 fold change is 0.076.

IGFBP4 (UniProt P22692): the log2 fold change is 0.148.

For the target MAPRE3 (UniProt Q9UPY8), the log2 fold change was -0.014.

With KCT2 (UniProt Q8NC54), the log2 fold change was 0.028.

On to MAGOHB (UniProt Q96A72), for which the log2 fold change is -0.129.

Regarding LARP4B (UniProt Q92615), the log2 fold change was -0.014.

In the case of MCCC2 (UniProt Q9HCC0), the log2 fold change was 0.026.

Regarding KPNA4 (UniProt O00629), the log2 fold change is 0.009.

Turning to ITM2C (UniProt Q9NQX7), the log2 fold change is -0.121.

For the target MFSD1 isoform 6 (UniProt Q9H3U5), the log2 fold change is 0.039.

With MED16 (UniProt Q9Y2X0), the log2 fold change is 0.019.

Take LONP2 (UniProt Q86WA8): the log2 fold change was -0.147.

With LSS (UniProt P48449), the log2 fold change was 0.087.

IPO7 (UniProt O95373): the log2 fold change is 0.003.
